In all, about 350,000 compounds went through this assay and about 2,700 (0.77%) were called active.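 Rule for the calls: active = inhibition reaching at least a set limit at 20 µM in the primary screen (cut at about 59% in these data); inactive = the rest.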 For the sample, actives were picked, then their nearest neighbours and some compounds at random.
System: glucose-6-phosphate dehydrogenase-6-phosphogluconolactonase (Plasmodium falciparum 3D7)
Assay: inhibition of malaria parasite G6PD (PfGluPho) – biochemical, fluorescence intensity, uHTS, primary screen (AID 504690);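 note: 0% = DMSO wells with substrate and 100% = DMSO wells lacking glucose-6-phosphate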
Details: PfGluPho enzyme, NADPH resazurin-diaphorase fluorescence; at 20 µM; active compounds read high

SMILES | inhibition
Cc1ccc(-c2nc3ccc(Cl)cn3c2Cc2ccccc2)cc1 | 87.1% (active)
Cn1c(-c2ccc(F)cc2)cc2onc(-c3ccccc3Cl)c2c1=O | 4.14% (inactive)
COCCN1C=C2C(=O)C(C)(OC(=O)C3CCCC3)C(=O)C=C2C=C1c1ccsc1 (stereo not given) | 72.5% (active)
CN(C(=O)c1cccc(NC(=O)Cc2cccc(NC(=O)C3CCCN(C(=O)C4CC4)C3)c2)c1)C1CCC1 (stereo not given) | 13.5% (inactive)
NC(=O)CSc1nnc(NC(=O)c2ccc(Br)o2)s1 | 21.1% (inactive)
Cc1cc(Nc2ccc(Cl)cc2)nc(N2CCOCC2)n1 | 74.6% (active)
Cc1cccc(OCC(=O)NCC(=O)N/N=C/c2ccc(N(C)C)cc2)c1 | 17.1% (inactive)
Nc1cccc2c1C(=O)N(Cc1nnc(-c3ccccc3Br)o1)C2=O | -11.2% (inactive)
O=C1Nc2cc(C(=O)N3CCC(N4CCCCC4)CC3)ccc2S/C1=C\c1ccccc1 | -9.66% (inactive)
Cc1nc(=O)c(-c2ccccc2)c(C)n1-c1ccc(Br)cc1 | -0.2% (inactive)
O=C(NCc1cccnc1)c1ccc(CS(=O)(=O)c2ccc(Br)cc2)o1 | -4.96% (inactive)
C=CCc1cccc(/C=N/NC(=O)COc2ccc(-n3cnnn3)cc2)c1O | -10.4% (inactive)
CC(C)n1cnc2c(NCc3ccccc3)cc(OCC3CCN(C)CC3)cc21 | 65.4% (active)
CN1C2CCC1CC(NC(=O)c1ccc([N+](=O)[O-])cc1)C2 (stereo not given) | -5.81% (inactive)
C[C@H]1CN([C@@H](C)CO)C(=O)c2cc(Br)cnc2O[C@H]1CN(C)S(=O)(=O)c1cccs1 | 9.15% (inactive)
Fc1cccc(CSc2nnc3ccc(-c4ccncc4)nn23)c1 | 1.54% (inactive)
Cc1ccc2oc(=O)ccc2c1 | -9.67% (inactive)
C/C(=N/NC(=O)C1COc2ccccc2O1)c1ccco1 (stereo not given) | -17.2% (inactive)
O=C(N/N=C\c1cccc(Br)c1)c1ccccc1-n1cccc1 | 77.6% (active)
O=c1[nH]c2ccccc2n2c(-c3ccccc3)nnc12 | 102% (active)

SMILES | inhibition
COc1ccc([N+](=O)[O-])cc1N(CC(O)Cn1nnc2ccccc21)S(=O)(=O)c1ccc(C)cc1 (stereo not given) | -4.47% (inactive)
CCCC[C@H]1COCCS(=O)(=O)N1Cc1cccc(Cl)c1 | 14% (inactive)
CCC1=NN(C(=O)Cc2ccc([N+](=O)[O-])cc2)C(O)(c2ccc(Br)cc2)C1 (stereo not given) | -3.74% (inactive)
CCOC(=O)C1C(=O)OC2(CCCC2)C1C(=O)OCC (stereo not given) | -2.05% (inactive)
CCOC(=O)c1c(C)[nH]c(C)c1C(=O)CSc1nc(N)cc(N)n1 | 9.63% (inactive)
CCOc1ccccc1Nc1ccc(C(=O)O)cc1[N+](=O)[O-] | -28.7% (inactive)
Cc1ccc2c(c1)N(CC(=O)NCC1CCCO1)C(=O)CO2 (stereo not given) | 0.68% (inactive)
Cc1ccccc1OCC(=O)Nc1nnc(S(=O)(=O)N2CCCC2)s1 | -10.3% (inactive)
CCN(c1ccc2c(c1)OCO2)S(=O)(=O)c1cc(Br)cc2c1N(C(=O)C1CC1)CC2 | 32.5% (inactive)
CCOC(=O)c1cc2c(=O)n3ccccc3nc2n(CC(C)C)c1=NC(=O)c1c(-c2c(F)cccc2Cl)noc1C | 10.9% (inactive)
O=C(C1CCN(S(=O)(=O)c2ccc(Br)s2)CC1)N1CCN(C2CCCCC2)CC1 | 3.65% (inactive)
Cc1ccc(C(=O)/C=C/c2c(C)nn(-c3ccccc3)c2Cl)cc1 | 71.4% (active)
CCc1ccc(NC(=O)C(=O)NNC(=O)c2cccs2)cc1 | -15.6% (inactive)
O=C(COc1ccccc1)Nc1ccc(C(=O)N2CCCC2)cc1 | -12.5% (inactive)
CC1(C)C=C2[C@H]3CC[C@@H]4[C@@]5(C)CCC(=O)C(C)(C)[C@@H]5CC[C@@]4(C)[C@]3(C)CC[C@@]2(C(=O)O)CC1 | -28.4% (inactive)
Nc1ccc(-c2nnc(-c3ccc(-c4ccccc4)cc3)o2)cc1 | 64% (active)
O=C(CSc1ccc(C(F)(F)F)cc1[N+](=O)[O-])NCCOc1ccccc1 | 4.59% (inactive)
N/C(=N\OS(=O)(=O)c1cccc([N+](=O)[O-])c1)c1ccncc1 | -9.59% (inactive)
O=C(c1ncn2c1c(=O)[nH]c1ccccc12)N1CCc2ccccc2C1 | 8.24% (inactive)
COCCNC(=O)CSc1nc(N)c(NC(=O)c2ccco2)c(=O)[nH]1 | 3.96% (inactive)

SMILES | inhibition
Cc1csc2ncc(C(=O)N(Cc3ccccc3)c3ccccn3)c(=O)n12 | -14.5% (inactive)
CCOC(=O)C1(CCOc2ccccc2)CCN(C(=O)c2cncs2)CC1 | -8.03% (inactive)
Cc1ccc(-n2nc(C)c(/C=N/NC(=O)c3cccs3)c2Cl)cc1 | 18.2% (inactive)
Cc1ccc(/C=C/C(=O)Nc2ccc([N+](=O)[O-])c(NC(=O)/C=C/c3ccc(C)o3)c2)o1 | 82.9% (active)
CC1=C/C(=N\OS(=O)(=O)c2ccccc2)C=CC1=O | 116% (active)
CCc1cccc(C)c1NC(=O)COC(=O)CNC(=O)c1cccs1 | 4.68% (inactive)
CCc1ccc(-n2c(=S)sc3c(=O)n(-c4ccccc4OC)c(=S)[nH]c32)cc1 | 55.6% (inactive)
COc1cc(C(=S)NCc2ccccc2)cc(Br)c1O | 66.8% (active)
CC1(c2ccc3ccccc3c2)NC(=O)NC1=O (stereo not given) | 18.9% (inactive)
O=C(OCC(=O)N1CCCCC1)c1ccc(OC(F)(F)F)cc1 | -6.53% (inactive)
CCn1nc(NC(=O)c2ccco2)c2cc3ccc(C)cc3nc21 | 6.85% (inactive)
C/C(=N/NC(=O)c1cc(Cl)ccc1O)C12CC3CC(CC(C3)C1)C2 | 50.1% (inactive)
CC[C@@H](C)[C@@H]1CN([C@@H](C)CN2CCC[C@H]2CN2C(N)=NC[C@H]2C(C)C)C(=N)N1CCc1ccc(Cl)c(Cl)c1 | -10.9% (inactive)
COc1ccc(COC(=O)c2ccc(Cl)c(S(=O)(=O)N3CCOCC3)c2)cc1F | 20.9% (inactive)
O=C(CCn1nnc2ccccc21)OCC(=O)c1ccc([N+](=O)[O-])cc1 | 59.2% (active)
CCOC(=O)Cn1c2c(c(-c3ccccc3OC)cc1=O)CCCC2 | 10.3% (inactive)
C=CCn1c(SCC(N)=O)nnc1-c1cc2c(s1)CCC(CC)C2 (stereo not given) | 2.97% (inactive)
Cc1ccc(Cl)cc1NC(=O)CN1CCN(S(=O)(=O)N2CCOCC2)CC1 | -17% (inactive)
COc1ccc(Cl)cc1NC(=O)CCS(=O)(=O)c1ccc(Br)cc1 | 43% (inactive)
CC12CCCCC1=CC(=O)CC2 (stereo not given) | 10.3% (inactive)
